This passage reports Potency and activity change, negative = inhibition results from PubChem BioAssay (NCATS).

The test system of assay [1] is Zika virus NS2B-NS3 protease (unlinked complex). Put plainly: Primary screen GU Rhodamine qHTS for Zika virus inhibitors: Unlinked NS2B-NS3 protease assay (AID 1347159). Also: nearly all actives have a fitted effect of over 60% in size. Also: potency is read from the fitted curve at half-maximal effect. Put shortly: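 Unlinked NS2B/NS3, 25 nM; Rhod110 peptide, 1.5 microM; compounds, up to 114 microM. Reaction run 15 min at RT in 10 mM Tris-HCl pH 8.0, 0.01% Tween 20; kinetic fluorescence change fitted with a 4-parameter Hill model.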

The subject of assay [2] is Zika virus NS2B-NS3 protease (linked construct). Put plainly: Primary screen NINDS Rhodamine qHTS for Zika virus inhibitors (AID 1347160). Also: nearly all actives have a fitted effect of over 55% in size. Put shortly:
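Single-chain NS2B-NS3 protease, 25 nM, pH 8.0; compounds preincubated 15 min. Activity: Rhodamine110 release from 1.5 microM substrate over 15 min, room temperature, data fitted to 4-parameter Hill.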

Inconclusive results are not listed. Values without a mark were called inactive. Calls of active or inactive are those of the source. Calls follow the shape of the dose curve; as a rule, active = well fitted inhibition curve with a large enough effect; inconclusive = small, poorly fitted or top-dose-only effect; inactive = no such curve, though single readings can be large or run the other way.
% is scaled to controls: 0 for no effect and ±100 for the full control effect.

As to `CCC(C)C(=O)O[C@H]1[C@@H](O[C@H]2O[C@H](CO)[C@@H](O)[C@H](O)[C@H]2O)O[C@H](CO)[C@@H](O)[C@@H]1O` (stereo not given in full), the Potency entry in assay [1] and in assay [2] was “inactive” each time.
As for `C/C=C/C=C/C(O)=C1/C(=O)[C@]2(C)C3/C(=C(O)/C=C/C=C/C)C(=O)C4(C)C1[C@]1(C)O[C@@]4(O)[C@@]3(C)O[C@@]12O`, the Potency result in assay [1] and in assay [2] was “inactive” each time.
For the molecule `C/C=C1\[C@H](O[C@@H]2O[C@H](CO)[C@@H](O)[C@H](O)[C@H]2O)OC=C(C(=O)O)[C@H]1CC(=O)OCCc1ccc(O)cc1`, the Potency result in assay [1] and in assay [2] was “inactive” throughout.
As for `COc1ccc(/C=C/C(=O)N2CCCC2)cc1`, the Potency result in assay [1] and in assay [2] was “inactive” throughout.
Consider `COc1cc2c(cc1O)C(c1ccc(O)cc1)C(C)C(C)C2` (stereo not given), for which the Potency in assay [1] was 39.8 µM (active). In addition, the Potency entry in assay [2] is “inactive”.
Regarding `C[C@@H](NC(=O)c1cc(C(=O)N[C@@H](Cc2ccccc2)[C@H](O)CNC2CC2)cc(N(C)S(C)(=O)=O)c1)c1ccccc1`, the Potency entry in assay [1] and in assay [2] was “inactive” each time.
For the molecule `COC(=O)C1=COC(OC2OC(CO)C(O)C(O)C2O)C2C(COC(=O)/C=C/c3ccc(O)cc3)C(O)C(O)C12` (stereo not given), the Potency entry in assay [1] and in assay [2] was “inactive” in each case.
For the molecule `COc1cc(C[C@@]2(O)CO[C@@H](c3ccc(O[C@@H]4O[C@H](CO)[C@@H](O)[C@H](O)[C@H]4O)c(OC)c3)[C@H]2CO)ccc1O`, the Potency result in assay [1] and in assay [2] was “inactive” in each case.
Consider `CC1(C)CC[C@]2(C(=O)O)CC[C@]3(C)C(=CCC4[C@@]5(C)C[C@H](O)[C@H](O[C@@H]6O[C@H](CO)[C@@H](O)[C@H](O)[C@H]6O)[C@@](C)(CO)C5[C@H](O)C[C@]43C)[C@@H]2C1` (stereo not given in full), for which the Potency result in assay [1] and in assay [2] was “inactive” throughout.
Regarding `CCc1cc(CC[C@]2(C3CCCC3)CC(O)=C(Cc3nc4nc(C)cc(C)n4n3)C(=O)O2)cc(CC)n1`, the Potency result in assay [1] and in assay [2] was “inactive” in each case.
Consider `CC/C=C\[C@H](O)[C@H](O)C1=C(C)C(=O)[C@]2(O1)C(=O)N[C@@](O)(C(=O)c1ccccc1)[C@@H]2O`, for which the Potency result in assay [1] and in assay [2] was “inactive” throughout.
On to `Cc1occc(=O)c1O[C@@H]1O[C@H](CO[C@@H]2OC[C@](O)(CO)[C@H]2O)[C@@H](O)[C@H](O)[C@H]1O`, for which the Potency entry in assay [1] and in assay [2] was “inactive” in each case.
Regarding `CC[C@H]1OC(=O)[C@H](C)[C@@H](O[C@H]2C[C@@](C)(OC)[C@@H](O)[C@H](C)O2)C(C)[C@@H](O[C@@H]2O[C@H](C)C[C@H](N(C)C)[C@H]2O)[C@](C)(O)C[C@@H](C)CN(C)[C@H](C)[C@@H](O)[C@]1(C)O` (stereo not given in full), the Potency result in assay [1] and in assay [2] was “inactive” throughout.
With `COC(=O)C(CC1(OC(=O)C(C)C)c2ccccc2N2C(=O)C(C)(C)N(O)C21)n1cnc2ccccc2c1=O` (stereo not given), the Potency entry in assay [1] and in assay [2] was “inactive” throughout.
On to `Cc1ccc(Cl)cc1N(CC(=O)Nc1c(F)cccc1F)S(C)(=O)=O`, for which the Potency result in assay [1] and in assay [2] was “inactive” each time.
For the molecule `O=C(Cc1ccc(Cl)cc1)Nc1cnccc1C(=O)O`, the Potency entry in assay [1] and in assay [2] was “inactive” throughout.
Take `Fc1ccc(-c2c3cccc(C(F)(F)F)c3nn2Cc2ccc(F)cc2Cl)cc1`: the Potency result in assay [1] and in assay [2] was “inactive” in each case.
Turning to `C=C[C@H]1[C@H](O[C@@H]2O[C@H](CO)[C@@H](O)[C@H](O)[C@H]2O)OC=C(C(=O)OC)[C@H]1CCO`, the Potency entry in assay [1] and in assay [2] was “inactive” each time.
For `Cc1cc(Cn2cnc3c2CC(C(=O)O)N(C(=O)C(c2ccccc2)c2ccccc2)C3)ccc1N(C)C` (stereo not given), the Potency result in assay [1] and in assay [2] was “inactive” throughout.
For `CC(C)=CC[C@H]1O[C@]2(O)C([C@H]3CCC4[C@@]5(C)CC[C@H](O[C@@H]6O[C@H](CO)[C@H](O)[C@H](O[C@@H]7O[C@H](CO)[C@@H](O)[C@H](O)[C@H]7O)[C@H]6O[C@@H]6O[C@@H](C)[C@H](O)[C@@H](O)[C@H]6O)C(C)(C)C5CC[C@@]4(C)[C@]3(C)[C@H]2O)[C@@]1(C)O` (stereo not given in full), the Potency result in assay [1] and in assay [2] was “inactive” each time.
As to `C[C@@H]1O[C@@H](O[C@H]2[C@@H]3C=CO[C@@H](O[C@@H]4O[C@H](CO)[C@@H](O)[C@H](O)[C@H]4O)[C@@H]3[C@@]3(CO)O[C@@H]23)[C@H](O)[C@H](OC(=O)/C=C/c2ccc(O)cc2)[C@H]1OC(=O)/C=C/c1ccc(O)cc1`, the Potency result in assay [1] and in assay [2] was “inactive” in each case.
Consider `NC1=NC2(c3cc(NC(=O)c4ccc(F)cn4)ccc3F)COCC2CS1` (stereo not given), for which the Potency result in assay [1] and in assay [2] was “inactive” each time.
As to `c1ccc2c(Nc3nnc(-c4ccncc4)s3)cccc2c1`, the Potency entry in assay [1] and in assay [2] was “inactive” in each case.
`N[C@@H](CC(=O)Nc1ccc(Oc2cc(F)c(F)cc2Br)cc1)C(=O)O`: the Potency in assay [1] was 70.8 µM (active). In assay [2], the Potency result is “inactive”.
`CC1(C)C2CC[C@@]34CC(CC[C@H]3[C@]2(C)CC[C@@H]1O[C@@H]1O[C@H](CO)[C@@H](O)[C@H](O)[C@H]1O)[C@](C)(O)C4` (stereo not given in full): the Potency result in assay [1] and in assay [2] was “inactive” each time.
`CCCN1CCC[C@@H](c2cccc(S(C)(=O)=O)c2)C1`: the Potency entry in assay [1] and in assay [2] was “inactive” each time.
As to `FC(F)(F)c1nnc2c(Sc3ccccc3)nc3ccc(Cl)cc3n12`, the Potency result in assay [1] and in assay [2] was “inactive” each time.
`O=C(O)[C@H]1Cc2ccccc2CN1`: the activity change, negative = inhibition in assay [1] is -0.45% [at 11.5 µM]; in assay [2], 20.2% [at 4.91 µM].
Consider `COc1cc2c(cc1O)CC(O)(CO)C(CO)C2c1ccc(OC2OC(CO)C(O)C(O)C2O)c(OC)c1` (stereo not given), for which the Potency result in assay [1] and in assay [2] was “inactive” each time.
Turning to `CC(C)C(O)(CO)CCO[C@@H]1O[C@H](CO[C@H]2OC[C@](O)(CO)[C@H]2O)[C@@H](O)[C@H](O)[C@H]1O` (stereo not given in full), the Potency entry in assay [1] and in assay [2] was “inactive” in each case.
